Experimental data from PubChem BioAssay (NCATS).
Where “and” joins values, the source holds several entries; their conditions need not be identical. Equal values may be shown once. Results filed as inconclusive are left out. Some compounds were tested as several samples or in several runs, with calls that do not always agree. Calls of active or inactive are those of the source. Calls follow the shape of the dose curve; as a rule, active = well fitted curve in the direction sought with a large enough effect; inconclusive = small, poorly fitted or top-dose-only effect, or another doubt; inactive = no such curve, though single readings can be large; an effect the other way counts as inactive or inconclusive.

Experiments:
CRL-7250 = normal cell line; assay: Cytotoxic Profiling of Annotated Libraries Using Quantitative High-Throughput Screening (AID 1296008); settings: Five cell lines viability, CellTiter-Glo ATP luminescence, 48-72 h; max response: stronger effect = lower value; also: nearly all actives have a fitted effect of over 60% in size; as to max response: % is scaled to controls: 0 for no effect and ±100 for the full control effect
Summary of the method: (§1)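 Cells exposed to compounds for 48 or 72 hr at 37 degrees Celsius. Viability read as ATP-coupled luminescence with CellTiter-Glo after 10 min at room temperature.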

HEK293 = assay: as above; settings: Five cell lines viability, CellTiter-Glo ATP luminescence, 48-72 h; max response: stronger effect = lower value
Summary of the method: as §1

HaCat [1] = assay: as above; settings: Five cell lines viability, CellTiter-Glo ATP luminescence, 48-72 h; max response: stronger effect = lower value
Summary of the method: as §1

KB-3-1 = assay: as above; settings: Five cell lines viability, CellTiter-Glo ATP luminescence, 48-72 h; max response: stronger effect = lower value
Summary of the method: as §1

NIH3T3 [2] = assay: as above; settings: Five cell lines viability, CellTiter-Glo ATP luminescence, 48-72 h; max response: stronger effect = lower value
Summary of the method: as §1

HACAT [3] = assay: qHTS assay to identify novel small-molecules to repurpose for Merkel cell carcinoma treatment (AID 1296009); settings: MCC and control cell lines, CellTiter-Glo viability, 72 h; at 44.8 µM (top of the series) unless noted; also: nearly all actives have a fitted effect of over 60% in size
Summary of the method: (§2)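 Cells were treated for 72 hr at 37 degree celsius with compounds in 8- or 11-point dose response. Viability was read by CellTiter-Glo luminescence, normalized to no-cell (cytotoxicity) and DMSO controls.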

MCC-13 = assay: as above; settings: MCC and control cell lines, CellTiter-Glo viability, 72 h; series mostly up to 46 µM
Summary of the method: as §2

MKL-1 = assay: as above; settings: MCC and control cell lines, CellTiter-Glo viability, 72 h; series mostly up to 46 µM
Summary of the method: as §2

MKL-2 = assay: as above; settings: MCC and control cell lines, CellTiter-Glo viability, 72 h; series mostly up to 46 µM
Summary of the method: as §2

NIH3T3 [4] = assay: as above; settings: MCC and control cell lines, CellTiter-Glo viability, 72 h; at 44.8 µM (top of the series) unless noted
Summary of the method: as §2

WaGa = assay: as above; settings: MCC and control cell lines, CellTiter-Glo viability, 72 h; series mostly up to 46 µM
Summary of the method: as §2

SC27B = assay: qHTS profiling for inhibitors of Plasmodium falciparum proliferation (AID 504749); also: nearly all actives have a fitted effect of over 60% in size; settings: P. falciparum in erythrocytes, SYBR Green DNA, 72 h; series mostly up to 28.7 µM
Summary of the method: (§3)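 P. falciparum-infected erythrocytes (0.3% parasitemia, 2.5% hematocrit) incubated with compound 72 h at 37 C, 5% CO2. Parasite DNA detected by SYBR Green after lysis, overnight at room temperature; normalised to 0.29 uM artemisinin and DMSO.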

TAB109 = assay: as above; settings: P. falciparum in erythrocytes, SYBR Green DNA, 72 h; series mostly up to 28.7 µM
Summary of the method: as §3

TAB113 = assay: as above; settings: P. falciparum in erythrocytes, SYBR Green DNA, 72 h; series mostly up to 28.7 µM
Summary of the method: as §3

TAB165 = assay: as above; settings: P. falciparum in erythrocytes, SYBR Green DNA, 72 h; series mostly up to 28.7 µM
Summary of the method: as §3

W2 = assay: as above; settings: P. falciparum in erythrocytes, SYBR Green DNA, 72 h; series mostly up to 28.7 µM
Summary of the method: as §3

MCC-26 = assay: qHTS assay to identify novel small-molecules to repurpose for Merkel cell carcinoma treatment (AID 1296009); settings: MCC and control cell lines, CellTiter-Glo viability, 72 h; series mostly up to 46 µM; also: nearly all actives have a fitted effect of over 60% in size
Summary of the method: as §2

UISO = assay: as above; settings: MCC and control cell lines, CellTiter-Glo viability, 72 h; series mostly up to 46 µM
Summary of the method: as §2

C33A = assay: Primary qHTS to identify gynecologic anti-cancer compounds using libraries of approved drugs and bioactive compounds (AID 1345084); settings: Gynecologic cancer cell panel viability, ATPlite luminescence, 48 h; series mostly up to 57.5 µM; also: nearly all actives have a fitted effect of over 55% in size
Summary of the method: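 Five-concentration response, 48 h; readout is ATP-driven luciferase luminescence.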

HEK293T = assay: qHTS assay to identify novel small-molecules to repurpose for Merkel cell carcinoma treatment (AID 1296009); settings: MCC and control cell lines, CellTiter-Glo viability, 72 h; at 44.8 µM (top of the series) unless noted; also: nearly all actives have a fitted effect of over 60% in size
Summary of the method: as §2
Potency is read from the fitted curve at half-maximal effect.

O=C(CCc1ccc(O)cc1)c1c(O)cc(O)cc1O
inactive: outcome (CRL-7250) | max response (HEK293) 0.264% | outcome (HaCat [1]) | outcome (KB-3-1) | outcome (NIH3T3 [2]) | outcome (HACAT [3]) | Potency (MCC-13) | outcome (NIH3T3 [4])
active: Potency (MKL-1) 9.35 µM | Potency (MKL-2) 4.69 µM | Potency (WaGa) 5.9 µM

CN(C)c1ccc2nc3ccc(=[N+](C)C)cc-3sc2c1
active: Potency (SC27B) 0.0631 µM | Potency (TAB109) 0.0501 µM | Potency (TAB113) 0.0501 µM | Potency (TAB165) 0.0708 µM | Potency (W2) 0.0478 µM | Potency (CRL-7250) 11.8 µM and 23.7 µM | Potency (HEK293) 1.66 µM and 1.33 µM | Potency (HaCat [1]) 3.72 µM and 10.6 µM | Potency (KB-3-1) 2.09 µM and 6.51 µM | Potency (NIH3T3 [2]) 5.26 µM and 3.35 µM | Potency (MCC-13) 7.43 µM and 2.66 µM | Potency (MCC-26) 21.1 µM | Potency (MKL-1) 2.35 µM and 841 nM | Potency (MKL-2) 4.69 µM and 2.66 µM | Potency (UISO) 3.32 µM and 2.37 µM | Potency (WaGa) 1.87 µM and 1.19 µM | Potency (C33A) 1.12 µM

O=P(O)(O)C(O)(Cn1ccnc1)P(=O)(O)O
inactive: Potency (SC27B) | Potency (TAB109) | Potency (TAB113) | Potency (TAB165) | Potency (W2) | outcome (CRL-7250) | max response (HEK293) -11% | outcome (HaCat [1]) | max response (KB-3-1) -1.09% and 1.16% | max response (NIH3T3 [2]) -2.33% | outcome (HACAT [3]) inactive [at 17.4 µM] | Potency (MCC-13) | Potency (MCC-26) | Potency (MKL-1) | Potency (MKL-2) | Potency (UISO) | Potency (WaGa)

O=C(OC1C[C@H]2CC[C@@H](C1)[N+]21CCCC1)C(O)(c1ccccc1)c1ccccc1 (stereo partly specified)
inactive: max response (CRL-7250) 4.02% | max response (HEK293) 3.35% | max response (HaCat [1]) 1.67% | max response (KB-3-1) 8.48% and 5.72% | max response (NIH3T3 [2]) -8.22% | Potency (MCC-13) | Potency (MCC-26) | Potency (MKL-1) | Potency (MKL-2) | Potency (UISO) | Potency (WaGa) | Potency (C33A)
active: Potency (TAB109) 3.55 µM | Potency (TAB165) 3.98 µM | Potency (W2) 1.69 µM

CCOC(=O)C(C)Oc1cccc2c(=O)n(CC(=O)Nc3ccc4c(c3)OCCO4)ccc12 (stereo unspecified)
inactive: max response (CRL-7250) 3.46% | max response (HEK293) -23.2% | outcome (HaCat [1]) | outcome (KB-3-1) | max response (NIH3T3 [2]) 0.733% | outcome (HACAT [3]) | Potency (MCC-13) | Potency (MCC-26) | Potency (MKL-1) | Potency (UISO) | Potency (WaGa)

O=C1NC(=O)C(c2ccccc2[N+](=O)[O-])=C1Nc1ccc(O)c(Cl)c1
inactive: max response (CRL-7250) -2.05% | outcome (HEK293) | max response (HaCat [1]) -25.3% | outcome (KB-3-1) | outcome (NIH3T3 [2]) | outcome (HEK293T) | Potency (MCC-13) | Potency (MCC-26) | Potency (MKL-1) | Potency (MKL-2) | outcome (NIH3T3 [4]) | Potency (UISO) | Potency (WaGa)

O=C(c1ccccc1)c1ccc2n1CCC2C(=O)O (stereo unspecified)
inactive: max response (CRL-7250) -6.97% and 1.24% | max response (HEK293) 1.29% and -15.1% | outcome (HaCat [1]) | max response (KB-3-1) 1.88% and -12.7% and 3.64% | max response (NIH3T3 [2]) -2.4% and -6.59% | outcome (HACAT [3]) | Potency (MCC-13) | Potency (MCC-26) | Potency (MKL-1) | Potency (MKL-2) | Potency (UISO) | Potency (WaGa) | Potency (C33A)

O=c1oc2cc(O)ccc2s1
inactive: Potency (SC27B) | Potency (TAB109) | Potency (TAB113) | Potency (TAB165) | max response (CRL-7250) 4.4% | max response (HEK293) -4.04% | outcome (HaCat [1]) | max response (KB-3-1) -11.2% and -4.56% | max response (NIH3T3 [2]) -4.48% | outcome (HACAT [3]) | Potency (MCC-13) | Potency (MKL-1) | Potency (MKL-2) | Potency (UISO) | Potency (WaGa)

Cc1ccc(S(=O)(=O)NC(=O)NN2CC3CCCC3C2)cc1 (stereo unspecified)
inactive and 26.4 µM (active): Potency (MKL-2)
inactive: outcome (CRL-7250) | max response (HEK293) 2.56% | outcome (HaCat [1]) | max response (KB-3-1) 5.5% and -19.7% | max response (NIH3T3 [2]) 2.24% and -2.1% | outcome (HACAT [3]) | Potency (MCC-13) | Potency (MKL-1) | Potency (UISO) | Potency (WaGa) | Potency (C33A)

O=c1c(O)c(-c2ccc(O)cc2O)oc2cc(O)cc(O)c12
inactive: max response (CRL-7250) -3.27% | max response (HEK293) 4.53% | outcome (HaCat [1]) | max response (KB-3-1) -10.8% | max response (NIH3T3 [2]) -16.7% | outcome (HACAT [3]) | Potency (MCC-13) | Potency (MKL-1) | Potency (MKL-2) | Potency (UISO) | Potency (WaGa)

CCN(CC)CCOc1ccc(Nc2ncc3cc(-c4c(Cl)cccc4Cl)c(=O)n(C)c3n2)cc1
active: Potency (CRL-7250) 16.6 nM | Potency (HEK293) 209 nM | Potency (HaCat [1]) 264 nM | Potency (KB-3-1) 296 nM | Potency (NIH3T3 [2]) 74.3 nM | Potency (MCC-13) 2.64 µM | Potency (MKL-1) 1.32 µM | Potency (MKL-2) 5.26 µM | Potency (UISO) 5.26 µM | Potency (WaGa) 2.96 µM

Cc1c(OCC(F)(F)F)ccnc1CS(=O)c1nc2ccccc2[nH]1 (stereo unspecified)
inactive: Potency (SC27B) | Potency (TAB109) | Potency (TAB113) | Potency (TAB165) | max response (CRL-7250) -8.7% and 2.17% | max response (HEK293) 3.36% | outcome (HaCat [1]) | max response (KB-3-1) -13.1% and -5.17% | max response (NIH3T3 [2]) 1.81% and 4.74% | outcome (HACAT [3]) | Potency (MCC-13) | Potency (MKL-1) | Potency (MKL-2) | Potency (UISO) | Potency (WaGa) | Potency (C33A)
